Screens: PubChem, The Scripps Research Institute Molecular Screening Center
MITF primary: blocks human microphthalmia-associated transcription factor; AlphaScreen MITF homodimerization, bead proximity signal; inhibition, % at 2.6 µM; hit rate 0.91% among 650,000; AID 1259374; in the data active means inhibition above about 50%
TEAD-YAP block: TEAD-YAP interaction inhibition; hit rate 1.4% among 640,000; AID 1259422; inhibition, % at 9.12 µM; HEK-TIYL cells, TEAD-Gal4/YAP UAS-luciferase luminescence; in the data active means inhibition above about 32%
GPR151 ag: activators of human GPR151; Q8TDV0; PathHunter beta-arrestin GPR151 cells, luminescence; activation, % at 11.2 µM; hit rate 1% among 650,000; in the data active means activation above about 4.9%
FBW7 act: activators of human E3 ligase FBW7 | Q969H0 | AlphaScreen FBW7–phospho-cyclin E peptide binding, activator screen | normalized activity (activation), % at 26.1 µM | hit rate 0.13% among 650,000; in the data active means normalized activity above about 1.9%;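 further: purified mutant Fbw7 with reduced substrate affinity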
Target sequence (Q969H0 whole entry, looked up): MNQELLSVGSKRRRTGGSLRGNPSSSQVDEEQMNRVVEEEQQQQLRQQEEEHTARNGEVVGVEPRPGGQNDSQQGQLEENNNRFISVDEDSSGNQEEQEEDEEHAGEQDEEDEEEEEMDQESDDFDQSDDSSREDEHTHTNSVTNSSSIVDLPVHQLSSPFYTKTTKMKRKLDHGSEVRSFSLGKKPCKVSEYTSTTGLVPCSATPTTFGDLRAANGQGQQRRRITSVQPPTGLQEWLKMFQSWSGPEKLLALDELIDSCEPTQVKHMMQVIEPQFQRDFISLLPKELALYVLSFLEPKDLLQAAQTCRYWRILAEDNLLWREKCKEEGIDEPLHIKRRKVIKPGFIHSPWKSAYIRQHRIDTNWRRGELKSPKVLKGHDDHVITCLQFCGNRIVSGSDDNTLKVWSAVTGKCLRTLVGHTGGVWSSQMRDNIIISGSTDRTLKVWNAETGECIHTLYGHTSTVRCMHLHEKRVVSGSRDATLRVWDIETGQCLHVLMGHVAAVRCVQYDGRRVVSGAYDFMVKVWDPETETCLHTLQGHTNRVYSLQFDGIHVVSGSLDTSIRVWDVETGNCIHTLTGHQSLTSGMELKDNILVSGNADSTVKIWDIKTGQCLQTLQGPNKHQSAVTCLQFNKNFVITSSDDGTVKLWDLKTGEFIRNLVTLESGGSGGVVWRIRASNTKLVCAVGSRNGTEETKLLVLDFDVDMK
GPR151 conf act: confirmation of human GPR151 activators | shares compounds with GPR151 ag | GPR151 PathHunter beta-arrestin cells, luminescence, 90 min; % of EA-reagent control over plate median | activation, % at 11.2 µM | 6,700 tested, under 10 active | AID 1508609;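 active means mean percent activation across replicates above the confirmation screen cutoff of 4.91%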
GPR119 ag: counter-screen for GPR151 activators: effect on human GPR119; activation, % at 11.2 µM; hit rate 0.3% among 6,700; GPR119 PathHunter beta-arrestin cells, luminescence, 90 min; 0 = compound-well median, 100 = enzyme-acceptor control; AID 1508611; shares compounds with GPR151 ag;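 active means mean percent activation in the counterscreen above 29.09%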;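 further: counterscreen on off-target GPR119 to flag nonselective hits from the GPR151 activator screen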
Numbers stand for hits; 0 = inactive; - = no result given. Shown are actives, neighbours in structure and some others; about 3.5% of the full set was active somewhere.

SMILES	MITF primary	TEAD-YAP block	GPR151 ag	FBW7 act	GPR151 conf act	GPR119 ag
CCN(CC)Cc1nc(N2CCN(C(=O)c3ccco3)CC2)c2ccccc2n1	0	0	0	0	-	-
CN(CCc1ccccn1)Cc1cccc(Br)c1	0	0	0	0	-	-
CN(C)CCNS(=O)(=O)c1ccc(Oc2ccc(-c3nnco3)cc2)c([N+](=O)[O-])c1	0	0	0	0	-	-
Cc1cccc(C(=O)Nc2ncc(S(=O)(=O)c3ccc([N+](=O)[O-])cc3)s2)c1	0	0	4.9	0	0	0
CC(C)(C)OC(=O)NNC(=O)/C=C/c1cc(Br)ccc1F	0	0	5.2	0	0	0
COc1ccc(C2CC(=O)Nc3cc4c(cc32)OCO4)cc1O (stereo not drawn)	0	0	0	0	-	-
C=CCNC(=O)CCN1C(=O)c2ccccc2C1=O	0	0	5.6	0	0	0
Cc1[nH]c2ccccc2c1CCNC(=O)/C(=C/c1ccccc1)NC(=O)c1ccco1	0	0	6.0	0	0	0
CN(C)S(=O)(=O)c1ccc(C(=O)OCCCC(=O)c2ccc(F)cc2)cc1	0	0	11	0	0	0
Cc1ccc([N+](=O)[O-])cc1NS(=O)(=O)c1cc(Cl)ccc1Cl	0	0	0	0	-	-
COc1cccc(Nc2nnc(C(C)(C)C)c(=O)[nH]2)c1	0	0	0	0	-	-
CCC(Sc1nc2ccccc2c(=O)n1Cc1ccccc1OC)C(=O)NCc1cccnc1 (stereo not drawn)	0	0	0	0	-	-
COc1ccc([C@@H]2CCN(C(=O)c3cc(F)cc(F)c3)C[C@H]2O)cc1	0	0	0	0	-	-
CC(C)(C)N1COCC(CO)([N+](=O)[O-])C1 (stereo not drawn)	0	0	0	0	-	-
COC(=O)c1cccc(NC(=O)/C(=C\c2ccco2)NC(=O)c2ccco2)c1	0	0	5.5	0	0	0
CCC(C)NCCOc1ccc([N+](=O)[O-])cc1 (stereo not drawn)	0	0	6.6	0	0	0
O=C(c1ccc(Br)cc1)C1C2C(=O)C3OCC(O3)C12 (stereo not drawn)	0	0	8.0	0	0	0
CCc1cc(C(=O)Cc2ccc3c(c2)OCCCO3)c(O)cc1OC	0	0	5.2	0	0	0
COc1ccc(OCc2cc(C(=O)N3CCCCC3CO)no2)c(Cl)c1 (stereo not drawn)	0	0	0	0	-	-
CC(C)(C)c1ccc(C(=O)NC(=S)Nc2cc(-c3nc4ncccc4o3)ccc2Cl)cc1	0	0	5.1	0	0	0
CC(C)NC(=O)C(=O)NNC(=O)c1ccc(C(C)(C)C)cc1	0	0	5.7	0	0	0
CCc1ccccc1NS(=O)(=O)c1ccc2oc(=O)ccc2c1	0	0	13	0	0	0
O=S(=O)(NCC(c1ccco1)N1CCN(c2ccccc2F)CC1)c1cccs1 (stereo not drawn)	0	0	0	0	-	-
CC(=O)c1ccccc1OCC(O)CN1CCCCC1 (stereo not drawn)	0	0	0	0	-	-
COc1cc(COc2ccc3ccc(=O)oc3c2)cc(OC)c1OC	0	0	0	0	-	-
SMILES	MITF primary	TEAD-YAP block	GPR151 ag	FBW7 act	GPR151 conf act	GPR119 ag
CCOc1ccc(S(=O)(=O)Nc2cccc(-c3ccc4nncn4n3)c2)cc1	0	39	9.8	0	0	0
CCOc1ccccc1NC(=O)c1ccc(F)c(S(=O)(=O)N2CCN(c3ccccn3)CC2)c1	0	0	6.0	0	0	0
CCSc1nnc(NC(=O)COc2ccc(Cl)cc2Cl)s1	0	0	7.2	0	0	0
Cc1c(NC(=O)C(F)(F)F)cccc1[N+](=O)[O-]	0	0	0	0	-	-
COCCNc1c(-c2ccc(C)cc2)c(=O)c1=O	0	0	0	0	-	-
CN1/C(=C\C=N\NC(=S)Nc2cccnc2)C(C)(C)c2ccccc21	0	0	7.4	0	0	0
COc1ccccc1N1CCN(C2CCCN(Cc3ccc4nonc4c3)C2)CC1 (stereo not drawn)	0	0	8.0	0	0	0
CCCOC(=O)c1ccc(OCC(O)CN(CCO)CCO)cc1 (stereo not drawn)	0	0	5.1	0	0	0
C=CCOc1c(Br)cc(CNCCO)cc1OC	0	0	6.7	0	0	0
CCOC(=O)N1CCC(n2c(SCc3ccc(C)cc3)nc3ccccc3c2=O)CC1	0	0	0	0	-	-
COc1cccc(-c2cc(=O)c3ccccc3o2)c1N	0	0	0	0	-	-
O=C(c1sccc1-n1cccc1)N1CCCC1	0	0	0	0	-	-
CCOc1ccc(C(=O)NC(C)(C)C)cc1Cl	0	0	6.9	0	0	0
COc1cc2c(c(OC)c1)C(c1cc(OC)c(OC)cc1Br)CC(=O)N2 (stereo not drawn)	0	0	5.1	0	0	0
CC/C(C)=C(\C#N)c1nc2ccccc2[nH]1	0	0	5.7	0	0	0
N#Cc1nc(N2CCCCC2)nc(N2CCCCC2)n1	0	0	0	0	-	-
CCOc1cc(Br)c(/C=C/C(=O)O)cc1OC	0	0	5.3	0	0	0
COc1cc(CN2CCN(Cc3cccc(C)c3)CC2)cc(OC)c1	0	0	0	0	-	-
NC(=O)c1cc2ccc(O)cc2oc1=Nc1ccc(-c2ccccc2)cc1	0	0	0	0	-	-
COc1cccc(C(=O)N2CCN(Cc3ccccc3[N+](=O)[O-])CC2)c1	0	0	0	0	-	-
O=C(Nc1ccc2[nH]ncc2c1)[C@@H](O)COc1ccc(Cl)cc1	0	0	0	0	-	-
COC(=O)C(Cc1c[nH]c2ccccc12)NC(=O)C(=O)c1c(C)[nH]c2ccccc12 (stereo not drawn)	0	0	6.9	0	0	0
COc1ccccc1NC(=O)Nc1ccnn1C1CCN(C(=O)COc2ccccc2)CC1	0	0	0	0	-	-
O=C1/C(=C/c2ccc(-c3ccc(Cl)c(Cl)c3)o2)C=C(c2ccccc2)N1c1ccc(O)cc1	0	0	0	0	-	-
COc1cccc(-c2cc(C(=O)Nn3cnnc3)c3ccccc3n2)c1	0	0	5.1	0	0	0
SMILES	MITF primary	TEAD-YAP block	GPR151 ag	FBW7 act	GPR151 conf act	GPR119 ag
O=C(Nc1cccnc1)c1cccs1	0	40	8.9	0	0	0
O=C(Cc1ccccc1)N1CC[C@H]2[C@H](CCCN2C(=O)c2ccc(-c3ccco3)cc2)C1	0	0	0	0	-	-
COc1cc(OC)c(C2SCCN2S(=O)(=O)c2ccc(C)cc2)cc1OC (stereo not drawn)	0	0	0	0	-	-
O=C(NCCc1ccc(O)cc1)c1ccc2nc(Nc3ccc(C(F)(F)F)cc3)sc2c1	0	0	0	0	-	-
CN(C)c1ccc(NC2=CC(=O)N(Cc3ccco3)C2=O)cc1	0	0	5.1	0	0	0
O=[N+]([O-])c1cc(/C=N/Nc2ccccn2)c(O)c([N+](=O)[O-])c1	0	0	0	0	-	-
FC(F)Oc1ccc(Nc2nccc(-c3cncc(N4CCOCC4)c3)n2)cc1	0	0	0	0	-	-
